Screening results as filed in PubChem.
LDHA inh: blocks human lactate dehydrogenase A; P00338; purified LDHA, NADH/diaphorase-resazurin fluorescence; hits give low values; activity change, % (values are at about 110 or 230 µM); 480,000 tested, 0.15% active; AID 1347041; in the data active = activity change below about -30%; inconclusive = mostly about -25% to -30%;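 note: plate controls were DMSO wells for no effect and wells without enzyme for full effect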
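Remaining NADH was detected by diaphorase (0.133 mg/mL) converting 37 µM resazurin to fluorescent resorufin, read at 0 and 20 minutes. The preceding 5-minute room-temperature reaction used 2 nM LDHA, 0.2 mM sodium pyruvate and 0.06 mM NADH at pH 7.4.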
TDP1 cell noCPT: qHTS for Inhibitors of human tyrosyl-DNA phosphodiesterase 1 (TDP1): qHTS in cells in absence of CPT; DT40 Tdp1-/- hTDP1 cells, no CPT, ATP luminescence, 48 h; Potency, µM (series often up to 46.2 µM), for inactives: at the top dose activity change, negative = growth inhibition, most hits filed as inhibitors; 420,000 tested, 15% active; note: potency is the fitted concentration of half-maximal effect; nearly all actives have a fitted effect of over 55% in size
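Cells were dispensed at 400 per well, compounds added by pin tool, plates incubated ≥48 hr at 37 °C, then CellTiter-Glo added for 30 min at room temperature before luminescence reading. Line: DT40 Tdp1-/- complemented with hTDP1; camptothecin omitted.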
RORg inh: inhibitors of mouse ROR gamma transcriptional activity; AID 2551; Drosophila S2 Gal4-RORgamma UAS-luciferase reporter, 20 h; P51450; 310,000 tested, 5.4% active; Potency, µM (series often up to 53.6 µM), for the others: at the highest dose activity change, negative = inhibition, most hits filed as inhibitors; note: potency is the fitted concentration of half-maximal effect; nearly all actives have a fitted effect of over 60% in size
Target sequence (P51450 whole entry, looked up, the tested form may be a part): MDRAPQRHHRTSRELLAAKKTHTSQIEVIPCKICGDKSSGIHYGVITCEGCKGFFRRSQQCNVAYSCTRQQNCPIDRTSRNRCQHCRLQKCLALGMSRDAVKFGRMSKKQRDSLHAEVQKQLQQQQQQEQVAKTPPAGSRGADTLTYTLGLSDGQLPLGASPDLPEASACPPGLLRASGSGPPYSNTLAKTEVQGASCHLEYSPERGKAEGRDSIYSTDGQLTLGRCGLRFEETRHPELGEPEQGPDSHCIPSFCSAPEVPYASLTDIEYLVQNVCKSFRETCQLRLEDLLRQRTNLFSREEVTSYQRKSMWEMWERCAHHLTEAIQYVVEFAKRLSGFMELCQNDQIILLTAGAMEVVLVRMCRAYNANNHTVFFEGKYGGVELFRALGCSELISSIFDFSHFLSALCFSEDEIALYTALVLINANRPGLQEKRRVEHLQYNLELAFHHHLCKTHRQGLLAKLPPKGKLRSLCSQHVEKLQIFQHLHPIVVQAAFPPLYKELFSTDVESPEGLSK
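A Gal4/UAS one-hybrid system in insect cells: metallothionein-promoter Gal4–ROR gamma fusion plus Photinus luciferase reporter. Copper sulfate 700 uM final, 20 hr ambient incubation, luminescent detection after 10 min with reagent.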
VP16 counter: inhibits Gal4-VP16 luciferase reporter, ROR gamma counter-screen; Potency, µM (series often up to 53.6 µM), without a hit: at the highest dose activity, negative = inhibition, usual class: inhibitors; 310,000 tested, 3.5% active; Drosophila S2 Gal4-VP16 UAS-luciferase, luminescence, 20 h;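 note: Gal4-VP16 expression switched on by copper sulfate through the metallothionein promoter; potency is the fitted concentration of half-maximal effect; nearly all actives have a fitted effect of over 50% in size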
IL-1B inflam inh: inflammasome signaling inhibition, IL-1 beta readout; THP-1 LPS/ATP IL-1B secretion, AlphaLISA, 16 h; hits give low values; activity change, % at 57.5 µM; 360,000 tested, 4.7% active; AID 743279; in the data active = activity change below about -50%; inconclusive = mostly about -30% to -49%
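Secreted IL-1B measured by AlphaLISA bead assay after 16 h compound exposure of THP-1 cells; compounds (final up to 57.5 uM) added 1 h before LPS (250 ng/mL) and ATP (1.25 mM) stimulation; lower signal means less secretion.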
DT40 TDP1 CPT: DT40-hTDP1 cell growth loss with CPT | chicken DT40 Tdp1-/-;hTDP1 cells + 20 nM CPT, ATP luminescence, 48 h | Potency, µM (series often up to 46.2 µM), for the others: at the top dose activity change, negative = growth inhibition, usual class: inhibitors | 420,000 tested, 12% active; note: potency is the fitted concentration of half-maximal effect; nearly all actives have a fitted effect of over 55% in size
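Chicken DT40 Tdp1-/- cells complemented with human TDP1, 400 cells/well, exposed to compounds plus 20 nM camptothecin for at least 48 h at 37 C; viability read as ATP content by CellTiter-Glo luminescence.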
An asterisk follows results filed as active; ! = a repeat was not active; [ ] = dose if it differs, or a comment. Rows were chosen to be rich in hits. Some 18% of all compounds tested hit in one or more screens of this group. Unless noted, calls come from the whole dose curve; as a rule, active = well fitted curve in the direction sought with a large enough effect; inconclusive = small, poorly fitted or top-dose-only effect, or another doubt; inactive = no such curve, though single readings can be large; an effect the other way counts as inactive or inconclusive. Unless noted, % is set by controls: 0 for no effect and ±100 for the full control effect.

Results for CCOC(=O)c1c(CSc2ccccc2)n(C)c2cc(Br)c(O)c(CN(C)C)c12 ?
LDHA inh: 0; TDP1 cell noCPT: 15µM*; RORg inh: 2%; VP16 counter: -5%; IL-1B inflam inh: -86*; DT40 TDP1 CPT: 21µM*

How did COc1cc(NC(=O)c2nn(C)c3c2CS(=O)(=O)c2ccccc2-3)cc(OC)c1 do in these assays?
LDHA inh: -4; TDP1 cell noCPT: 16µM*; RORg inh: 16%; VP16 counter: -4%; IL-1B inflam inh: 0; DT40 TDP1 CPT: inconclusive

Results for Cc1ccc(-c2csc(NCCc3nc4cc(Cl)c(Cl)cc4n3CCCO)n2)cc1 ?
LDHA inh: 1; TDP1 cell noCPT: inconclusive; IL-1B inflam inh: -56*; DT40 TDP1 CPT: inconclusive

Results for CCC(CC)C(=O)Nc1nnc(C2CC(=O)N(c3ccc(Cl)cc3)C2)s1 (stereo unspecified) ?
LDHA inh: -4

How did Nc1ccccc1C#CC(=O)c1ccccc1 do in these assays?
LDHA inh: -6; TDP1 cell noCPT: inconclusive; RORg inh: 7.1µM*; VP16 counter: 7.1µM*; IL-1B inflam inh: -102*; DT40 TDP1 CPT: 1.3µM*

How did CN(C(=O)Cn1nc(-c2ccccc2)ccc1=O)C1CCS(=O)(=O)C1 (stereo unspecified) do in these assays?
LDHA inh: -1

What do the screens show for `COc1cccc(/C=N/n2c(-c3cccs3)n[nH]c2=S)c1`?
LDHA inh: 0; TDP1 cell noCPT: -18%; RORg inh: 7.1µM*; VP16 counter: -23%; IL-1B inflam inh: -8; DT40 TDP1 CPT: -13%

What do the screens show for `COc1cc(C(=O)NC(=S)Nc2nccs2)cc(OC)c1OC`?
LDHA inh: 0; TDP1 cell noCPT: 21µM*; RORg inh: 3.2µM*; VP16 counter: inconclusive; IL-1B inflam inh: -29; DT40 TDP1 CPT: inconclusive

How did CN=C1NN=C(c2cc(C)n(-c3c(C)n(C)n(-c4ccccc4)c3=O)c2C)CS1 do in these assays?
LDHA inh: 7; TDP1 cell noCPT: -17%; RORg inh: inconclusive; VP16 counter: inconclusive; IL-1B inflam inh: 48; DT40 TDP1 CPT: -5%

How did CC(C)(C)NCCC(=O)O do in these assays?
LDHA inh: 4

Results for O=C(NCCC(c1ccccc1)c1ccccc1)c1n[nH]c(=O)c2ccccc12 ?
LDHA inh: -16

Results for COc1ccc(CCNC(=O)c2ccc3c(c2)N(Cc2ccc(F)cc2)C(=O)c2ccccc2S3(=O)=O)cc1OC ?
LDHA inh: 4; TDP1 cell noCPT: 12µM*; DT40 TDP1 CPT: inconclusive

How did Cc1ccsc1CN1CCN(c2ccccn2)CC1 do in these assays?
LDHA inh: -21; TDP1 cell noCPT: -29%; RORg inh: 9%; VP16 counter: -9%; IL-1B inflam inh: -6; DT40 TDP1 CPT: inconclusive

How did COc1cccc(-c2sc3ccccc3c2-c2ccc(OCCN3CCCC3)cc2)c1 do in these assays?
LDHA inh: -2; TDP1 cell noCPT: 8.2µM*; IL-1B inflam inh: -23; DT40 TDP1 CPT: 9.2µM*

Results for CCOC(=O)c1c(N)sc2c1CCC1C(=O)N(C3CCCCC3)C(=O)C21 (stereo unspecified) ?
LDHA inh: 1; TDP1 cell noCPT: 26µM*; RORg inh: inconclusive; VP16 counter: 24%; IL-1B inflam inh: -19; DT40 TDP1 CPT: inconclusive

Results for Cc1nc(Cn2cnc3scc(-c4ccccc4)c3c2=O)no1 ?
LDHA inh: -9

Results for CC(C)=CCc1c(O)ccc2c1OC(c1ccc(O)c(O)c1)CC2=O (stereo unspecified) ?
LDHA inh: 11; TDP1 cell noCPT: 13µM*; RORg inh: inconclusive; VP16 counter: -19%; IL-1B inflam inh: 37; DT40 TDP1 CPT: 10µM*

What do the screens show for `CCC1COCCS(=O)(=O)N1Cc1ccccc1C` (stereo unspecified)?
LDHA inh: -1; TDP1 cell noCPT: inconclusive; RORg inh: -18%; VP16 counter: -4%; IL-1B inflam inh: 2; DT40 TDP1 CPT: -4%

Results for Cc1ccc(S(=O)(=O)N2CCOC2CNC(=O)C(=O)NCCc2c[nH]c3ccccc23)cc1 (stereo unspecified) ?
LDHA inh: -3; TDP1 cell noCPT: inconclusive; RORg inh: 40%; VP16 counter: -7%; IL-1B inflam inh: 11; DT40 TDP1 CPT: inconclusive

How did CCCCC(=O)NC(=S)Nc1cccc(Cl)c1N1CCCCC1 do in these assays?
LDHA inh: 3; TDP1 cell noCPT: inconclusive; RORg inh: 1.6µM*; VP16 counter: 5µM*; IL-1B inflam inh: inconclusive; DT40 TDP1 CPT: inconclusive

How did CSc1cccc(CN2CCC(Oc3cccc(C(=O)N4CCCC4)c3)CC2)c1 do in these assays?
LDHA inh: 1; TDP1 cell noCPT: inconclusive; RORg inh: -24%; VP16 counter: -9%; IL-1B inflam inh: inconclusive; DT40 TDP1 CPT: inconclusive

Results for Cc1n[nH]c(C)c1/C=C/C(=O)c1ccc(F)c(F)c1 ?
LDHA inh: 1

How did COc1ccc(CNc2ncnc3nc[nH]c23)cc1 do in these assays?
LDHA inh: 7; TDP1 cell noCPT: 14µM*!; DT40 TDP1 CPT: 14µM*

Results for CCCC(C(=O)Nc1ccc(S(=O)(=O)N2CCCC2)cc1)c1ccccc1 (stereo unspecified) ?
LDHA inh: -1; TDP1 cell noCPT: inconclusive; IL-1B inflam inh: -23; DT40 TDP1 CPT: 21µM*

Results for CC(=O)N1c2ccc(S(=O)(=O)N3CCC(C(=O)Nc4ccccn4)CC3)cc2CC1C (stereo unspecified) ?
LDHA inh: -5; TDP1 cell noCPT: -13%; RORg inh: 11%; VP16 counter: 8%; IL-1B inflam inh: 12; DT40 TDP1 CPT: -21%

What do the screens show for `CC(NC(=O)/C(C#N)=C/c1ccc([N+](=O)[O-])o1)c1ccccc1` (stereo unspecified)?
LDHA inh: 8; TDP1 cell noCPT: 0.73µM*; RORg inh: 5µM*; VP16 counter: 2.5µM*; IL-1B inflam inh: -105*; DT40 TDP1 CPT: 0.65µM*

What do the screens show for `[O-]/[N+](=C\c1ccccc1)c1ccccc1`?
LDHA inh: -16; TDP1 cell noCPT: inconclusive; IL-1B inflam inh: -1; DT40 TDP1 CPT: inconclusive

How did COc1cc(NC(=O)Nc2cccc([N+](=O)[O-])c2)cc(OC)c1 do in these assays?
LDHA inh: -5; TDP1 cell noCPT: inconclusive; RORg inh: inconclusive; VP16 counter: 6%; IL-1B inflam inh: -9; DT40 TDP1 CPT: inconclusive

Results for Cc1cc2cc(CN(Cc3cccs3)S(=O)(=O)c3ccc4c(c3)OCCO4)c(=O)[nH]c2cc1C ?
LDHA inh: -4; TDP1 cell noCPT: inconclusive; RORg inh: -3%; VP16 counter: -5%; IL-1B inflam inh: -1; DT40 TDP1 CPT: inconclusive

Results for COc1ccccc1/C=N/Nc1cc(C)nc2ccc(C)cc12 ?
LDHA inh: 2; TDP1 cell noCPT: -25%; RORg inh: 13%[1.91 µM]; VP16 counter: -1%; IL-1B inflam inh: -22; DT40 TDP1 CPT: inconclusive

How did Cc1c(C(=O)O)[nH]c2c1C(=O)CC(c1ccccc1)C2 (stereo unspecified) do in these assays?
LDHA inh: 7; TDP1 cell noCPT: -16%; RORg inh: 10%; VP16 counter: -5%; IL-1B inflam inh: -8; DT40 TDP1 CPT: -15%

Results for COc1ccc(Cl)cc1N(C)C(=O)Cc1noc2ccc(C)cc12 ?
LDHA inh: 3; TDP1 cell noCPT: 18µM*; DT40 TDP1 CPT: 16µM*

How did O=C(CSc1ncnc2nc[nH]c12)Nc1ccccc1 do in these assays?
LDHA inh: -8
